Source: PubChem BioAssay (National Center for Advancing Translational Sciences (NCATS))
SMN2 splice up – SMN2 splice variant enhancement | HEK293 SMN2-luciferase splicing reporter, luminescence, 30-36 h | Potency, µM (doses to about 46.1 µM), most hits filed as activators | 210,000 compounds, 2.8% hits | AID 1458; also: nearly all actives have a fitted effect of over 55% in size
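HEK293 cells carry an SMN2 […]–luciferase reporter in which exon 7 inclusion puts luciferase in frame. Cells were plated 10-12 h before compound addition, then incubated 30-36 h at 37C. ONE-Glo luminescence was read; sodium butyrate at 4.5 mM final served as control.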
ELG1 genotox – genotoxicity induction in ELG1-luciferase HEK293T cells. HEK293T ELG1-luciferase reporter, luminescence, 16 h. Potency, µM (doses to about 46 µM), most hits filed as activators. 330,000 compounds, 1.3% hits. AID 504466; also: nearly all actives have a fitted effect of over 60% in size
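16 hr compound incubation (37 °C, 5% CO2) of HEK293T cells carrying luciferase-tagged ELG1; luciferase then measured by ONE-Glo luminescence after 30 min at RT.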
Rab9 prom act – activators of Rab9 promoter. Huh7 Rab9 promoter-luciferase reporter, luminescence, 24 h. Potency, µM (highest dose often 9.22 µM), hits mostly activators. 320,000 compounds, 2.8% hits. AID 485297; also: nearly all actives have a fitted effect of over 60% in size
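Steps: seed 1500 Huh7 Rab9-luc cells per well, rest 2 h at 37 °C; add compound in DMSO; incubate 24 h; add luciferase reagent, 10 min ambient; read luminescence.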
NPC1 prom act – NPC1 promoter activation | 320,000 compounds, 2.4% hits | Potency, µM (titrated, usually from 9.22 µM), actives largely listed as activators | Huh7 NPC1 promoter luciferase reporter, 24 h; also: nearly all actives have a fitted effect of over 60% in size
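Luminescence read-out of NPC1 promoter-driven luciferase in stably transfected Huh7 cells; compounds delivered in DMSO and left 24 h at 37C, 5% CO2, qHTS titration format.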
FLuc modulator – inhibits or activates purified firefly luciferase, miR-21 counter-screen; purified FLuc, Km substrates, luminescence inhibition; P08659; 360,000 compounds, 6.9% hits; AID 588342; Potency, µM (highest dose often 57.5 µM), usual class: inhibitors; also: nearly all actives have a fitted effect of over 55% in size
Target sequence (P08659 whole entry, looked up): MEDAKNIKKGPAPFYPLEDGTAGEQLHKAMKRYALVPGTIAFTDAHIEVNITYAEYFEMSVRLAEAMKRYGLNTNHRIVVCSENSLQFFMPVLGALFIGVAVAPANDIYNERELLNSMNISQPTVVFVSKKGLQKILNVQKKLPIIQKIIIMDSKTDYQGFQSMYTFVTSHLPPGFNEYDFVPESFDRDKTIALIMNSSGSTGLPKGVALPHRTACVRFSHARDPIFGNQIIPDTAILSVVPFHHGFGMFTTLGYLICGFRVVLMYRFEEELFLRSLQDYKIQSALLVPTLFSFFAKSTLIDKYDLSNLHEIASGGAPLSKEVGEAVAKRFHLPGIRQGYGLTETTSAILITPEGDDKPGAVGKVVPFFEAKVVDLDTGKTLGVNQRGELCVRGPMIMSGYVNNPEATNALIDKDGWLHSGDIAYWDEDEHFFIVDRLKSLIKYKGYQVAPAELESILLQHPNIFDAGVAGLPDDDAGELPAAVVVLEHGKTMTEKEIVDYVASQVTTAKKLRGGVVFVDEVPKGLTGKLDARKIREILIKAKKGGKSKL
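Biochemical qHTS of compounds, final roughly 60 µM downward over six points, against 10 nM purified firefly luciferase using Km concentrations of substrates (10 uM D-luciferin, 10 uM ATP) in Tris acetate pH 7.5 buffer; luminescence output.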
KinaseGlo FLuc – Kinase-Glo luciferase inhibition (counter-screen). Kinase-Glo luciferase, ATP luminescence, 8 min. Potency, µM (titrated, usually from 38.3 µM), most hits filed as inhibitors. 200,000 compounds, 0.28% hits; also: nearly all actives have a fitted effect of over 60% in size
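Light output from Kinase-Glo luciferase with luciferin and 10 uM ATP in 50 mM imidazole pH 7.2, KCl, MgCl2, Tween 20, BSA; compound pin-delivered, 8-min ambient incubation, then luminescence read.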
A number is an active result; n = inactive; u = inconclusive; x = no result given; [ ] = dose if it differs, or a comment. An excerpt weighted towards active compounds, which were near 7.5% of everything screened. Calls follow the shape of the dose curve; as a rule, active = well fitted curve in the direction sought with a large enough effect; inconclusive = small, poorly fitted or top-dose-only effect, or another doubt; inactive = no such curve, though single readings can be large; an effect the other way counts as inactive or inconclusive.

SMILES | SMN2 splice up | ELG1 genotox | Rab9 prom act | NPC1 prom act | FLuc modulator | KinaseGlo FLuc
Cc1nonc1NC(=O)c1oc2ccc(F)cc2c1C | x | n | u | u | n | x
Cc1cc(C)cc(OC(=O)CCN2C(=O)c3ccccc3C2=O)c1 | n | n | n | n | n | n
Cc1ccccc1CC(=O)N1CCCC(CNC(=O)c2ccc(F)cc2)C1 (stereo not given) | x | n | n | n | n | x
COc1ccc(N=NC2C(=O)N(c3ccccc3)N=C2C)cc1 (stereo not given) | x | n | n | n | 19µM | x
Cc1ccc(-c2nc3c4ccccc4n(CC(=O)N4CCN(c5ccccc5F)CC4)c(=O)n3n2)cc1 | x | x | x | x | n | x
CCOc1cccc(C2c3[nH]c4ccccc4c3CCN2C(=O)CCc2ccccc2)c1 (stereo not given) | x | x | x | x | n | x
CCOc1ccc(CC(=O)NCCS(=O)(=O)N2CCN(c3ccccc3OC)CC2)cc1 | x | x | x | x | n | x
O=C(COc1ccccc1)NC(=S)N1CCc2ccccc21 | u | n | n | n | u | n
COC1=C(OC)C(=O)c2ccccc2C1=O | n | x | n | n | x | n
Cc1nnc(NC(=O)CCC(=O)N2CCN(CCOc3cccc4ccccc34)CC2)s1 | x | n | n | n | n | x
CC(=O)N1CCc2c(sc3c2c(=O)n(-c2ccc(F)cc2)c(=O)n3Cc2ccc(C#N)cc2)C1 | n | x | x | x | n | x
c1coc(CNc2nc(-c3ccncc3)cs2)c1 | n | n | n | n | u | n
COc1cc2c(cc1OC)C(COc1ccccc1OC)N(C(=O)c1ccc(S(=O)(=O)N3CCCC3)cc1)CC2 (stereo not given) | x | x | x | x | n | x
CC1(C)CC(=O)c2sc(NC(=O)c3ccco3)nc2C1 | u | 21µM | n | u | 6µM | n
COCC(C)NC(=O)c1cc2cccc([N+](=O)[O-])c2[nH]1 (stereo not given) | x | n | n | n | n | x
CCOc1ccc(NC(=O)CN(C)CC(=O)Nc2ccc(F)c(F)c2F)cc1OCC | n | n | n | n | n | n
O=C(O)c1cccc(NC2=C(Cl)C(=O)c3ccccc3C2=O)c1 | n | n | u | n | 16.9µM | n
CCCCCn1c(C(C)NC(=O)c2ccccc2)nc2ccccc21 (stereo not given) | n | x | x | x | n | x
Clc1ccc2c(c1)C1OCCC1C(c1ccco1)N2 (stereo not given) | 12.6µM | u | 4.47µM | u | u | u
CCCCCNc1nc(-c2ccccc2)cs1 | n | 7.3µM | 2.8µM | 4µM | 1.9µM | n
Cc1cc2c(C)c(C)c(=O)[nH]c2cc1N | n | u | n | n | n | n
Cc1cccc(C(=O)OCC(=O)Nc2ccc3c(c2)OCCO3)c1 | x | n | n | n | 19µM | x
CCn1cc(-c2cc(C(=O)O)c3ccccc3n2)cn1 | n | n | n | n | 2.7µM | u
Cc1ccc(NC(=O)N2CCCc3ccccc32)cc1C | x | u | n | n | 21µM | x
O=C(c1cc(-c2ccc(F)cc2)on1)N1CCOCC1 | x | u | 1.6µM | 1.1µM | 6µM | x
SMILES | SMN2 splice up | ELG1 genotox | Rab9 prom act | NPC1 prom act | FLuc modulator | KinaseGlo FLuc
COc1ccccc1NC(=O)C1=C(C)Nc2nc(SCC(=O)c3ccc(C)cc3)nn2C1c1ccc(F)cc1 (stereo not given) | x | x | x | x | n | x
Cc1[nH]c2ccccc2c1C(=O)C(=O)Nc1ccc2c(c1)OCCO2 | x | n | u | u | 15.1µM | x
CCOC(=O)c1cc(/C(C)=N/OC(=O)c2ccc(Cl)cc2)on1 | x | n | n | n | n | x
CNc1ncnc2c1ncn2[C@@H]1O[C@H](CO)[C@H](O)[C@H]1O | u | x | x | x | x | n
O=C(/C=C\Nc1ccc(Br)cc1)c1cccnc1 | x | 21µM | 1.3µM | 1.8µM | 0.95µM | n
CCCCOC(=O)Sc1nc2ccccc2o1 | n | n | n | n | 15.1µM | n
c1ccc(OCCOc2ncnc3sccc23)cc1 | u | 16µM | 2.8µM | n | u | n
CCCCC1CCC(c2nc(-c3ccccn3)no2)CC1 (stereo not given) | 11µM | u | u | u | 2.7µM | n
O=C(O)COc1ccc(NC(=O)c2ccc3c(c2)C(=O)N(C2CCCCC2)C3=O)cc1 | x | n | n | n | n | x
Clc1cccc2c1CCN(Cc1nc(-c3cnccn3)no1)C2 | n | n | n | n | n | n
COC(=O)c1ccc(OCC(=O)c2ccc(O)cc2O)cc1 | n | n | n | u | 6.7µM | n
COc1ccc2nc(N=Nc3ccc(N(C)C)cc3)sc2c1 | n | u | 0.71µM | 0.32µM | 0.067µM | 11µM
Cc1ccc(CSc2nc3ccc(NC(=O)COc4ccccc4F)cc3s2)cc1 | x | x | x | x | n | x
CCCn1c(/N=C/c2ccc3c(c2)OCO3)nc2ccccc21 | n | n | n | n | 4.8µM | n
Cc1cccc(C(C)C)c1NC(=O)Cn1c(=O)oc2cc(S(=O)(=O)N3CCCC3)ccc21 | n | x | x | x | n | x
Cc1ccccc1C(=O)Nc1ccc(N2CCCC2)cc1 | x | n | u | u | 9.5µM | u
CCOC(=O)c1ccc(NC(=O)CSc2ccc(-c3ccccn3)nn2)cc1 | x | u | n | n | 11µM | x
CC1CCc2c(sc3ncn(Cc4ccc(C(=O)O)cc4)c(=O)c23)C1 (stereo not given) | n | u | n | n | 21µM | n
O=C(c1cc(-c2ccc(Cl)c(Cl)c2)on1)N1CCCC1 | 11.2µM | u | 2.24µM | 3.55µM | n | n
CC1(C)CC(=O)c2c(O)cc(OCc3ccc(Br)cc3)cc2O1 | u | 2.59µM | 2.82µM | 2.51µM | 3.01µM | n
COc1cccc(C2NC(=O)c3ccccc3O2)c1OC (stereo not given) | n | n | n | n | n | n
O=C(O)c1ccc(S(=O)(=O)N[C@H](Cc2ccc(O)cc2)C(=O)O)cc1 | x | x | n | n | n | x
CN(CC(=O)Nc1ccc(F)cc1)C(=O)c1ccc2ccccc2n1 | x | n | n | n | n | x
COC(=O)c1ccc(CC(=O)c2nc3ccccc3s2)cc1 | n[1.84 µM] | u | 2.8µM | u | 3µM | n
CCC(C(=O)Nc1ccc(C(=O)OC)cc1)n1nc(-c2ccc(C)cc2)c2c(c1=O)CCCC2 (stereo not given) | n | x | x | x | n | x
SMILES | SMN2 splice up | ELG1 genotox | Rab9 prom act | NPC1 prom act | FLuc modulator | KinaseGlo FLuc
CCOc1ccc(N=C(/C(C(=O)C(=O)N2CCOCC2)=C(\O)c2ccccc2)c2ccccc2)cc1 | 12.6µM | u | u | u | u | n
CCN(CC)CCn1c(-c2ccccc2)nc2c(NCc3ccccc3)nc(C)nc21 | n | x | x | x | x | n
CCN(CC)S(=O)(=O)c1ccc(C(=O)OCC(=O)Nc2ccc(-c3nc4ccc(C)cc4s3)cc2)cc1 | 1µM | 1.64µM | 0.447µM | 0.398µM | 2.69µM | n
COc1ccc(CCNC(=O)c2c(O)nc3ccccn3c2=O)cc1OC | n | x | x | x | n | x
c1csc(-c2nnc(N3CCCCCC3)c3ccccc23)c1 | x | n | n | n | 3.01µM | x
COc1ccc(Nc2cc(C(=O)NCCCN(C)Cc3ccccc3)c3ccccc3n2)c(OC)c1 | x | x | x | x | n | x
Cc1ccc(S(=O)(=O)/N=C(/NNC(=O)c2cccc(Cl)c2)c2ccccc2)cc1 | x | 16µM | u | u | 15µM | x
O=C(COC(=O)c1cccc(S(=O)(=O)NCc2ccccc2)c1)c1ccc2c(c1)OCCO2 | n | n | n | n | 1.3µM | n
